Source: the supplement of paper PMC11219838

system: Caenorhabditis elegans L1 (N2); assay: survival and reproduction score of C. elegans L1 (0: 0-10 living worms, 1: 11-20, 2: 21-50, 3: >50, 4: overgrown) (score 0-4); higher = more worms, less nematicidal, active = 1 or less; extreme values may be limits of the assay; conditions: 60 µM; 6 days; temperature: 20 °C
Method in brief: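 Worm survival and reproduction were recorded as an ordinal score of living worms per well, read under a dissection microscope. Each 96-well well held about 20 synchronized C. elegans N2 L1s with E. coli HB101 in liquid NGM and compound at 60 µM final (0.6% v/v DMSO), sealed and shaken at 200 rpm, 20 °C, for 6 days. Scores ranged from 0 (0–10 worms) to 4 (overgrown, starved) and were the mean of two biological replicates.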

| Structure (SMILES) | survival and reproduction score |
| --- | --- |
| O=C(NC1CCCCC1)c1ccccc1-c1nc(-c2ccc(F)cc2)no1 | 4 (inactive) |
| Cc1ccccc1CSc1nnc(-c2ccccc2Cl)o1 | 4 (inactive) |
| Cc1ccc(NC(=O)CSc2nnc(-c3ccncc3)o2)cc1Cl | 4 (inactive) |
| CCOc1ccccc1NC(=O)CSc1nnc(-c2ccccc2)o1 | 4 (inactive) |
| Clc1cc(Br)ccc1OCc1nc(-c2ccncc2)no1 | 4 (inactive) |
| COc1ccccc1CC(=O)Nc1ccc(-c2noc(-c3ccccc3C)n2)cc1 | 4 (inactive) |
| Cc1cc(Br)ccc1OCc1nc(-c2cccnc2)no1 | 4 (inactive) |
| COc1ccc(OCc2nc(-c3cccc(Br)c3)no2)cc1 | 4 (inactive) |
| CCn1c(C)cc(C(=O)CSc2nnc(-c3ccccc3)o2)c1C | 4 (inactive) |
| Cc1cc(Cl)ccc1OCc1nc(-c2ccncc2)no1 | 0.5 (active) |
| Brc1ccc(-c2noc(COc3ccc4c(c3)OCO4)n2)cc1 | 4 (inactive) |
| Cc1ccc(-c2nc(-c3cccc(C)c3)no2)cc1 | 1 (active) |
| Cc1ccc(-c2nc(-c3ccccc3Br)no2)cc1 | 4 (inactive) |
| CCN(CC)C(=O)CSc1nnc(-c2ccc(Br)cc2)o1 | 4 (inactive) |
| COc1ccc(-c2noc(-c3ccccc3Cl)n2)cc1 | 4 (inactive) |
| O=C(CSc1nnc(-c2ccco2)o1)c1ccc(Br)cc1 | 4 (inactive) |
| COc1cccc(-c2noc(COc3ccc(C)cc3)n2)c1 | 4 (inactive) |
| O=C(CSc1nnc(-c2ccc(Cl)cc2)o1)NCc1ccccc1 | 4 (inactive) |
| Clc1ccc(CSc2nnc(-c3ccccc3Cl)o2)cc1 | 4 (inactive) |

| Structure (SMILES) | survival and reproduction score |
| --- | --- |
| CC(Sc1nnc(-c2ccco2)o1)C(=O)NC(c1ccccc1)c1ccccc1 (stereo not drawn) | 4 (inactive) |
| CCn1c(SCc2nc(-c3ccccc3)no2)nc2ccccc21 | 4 (inactive) |
| COc1ccccc1-c1nnc(SCc2ccccc2C#N)o1 | 4 (inactive) |
| Cc1cc(C)c(CSc2nnc(-c3ccccc3)o2)c(C)c1 | 4 (inactive) |
| COc1nc(-c2ccc(C)cc2)ccc1-c1noc(-c2cccc(C)c2)n1 | 4 (inactive) |
| CCCc1nnc(CSc2nnc(-c3ccc(Cl)cc3)o2)o1 | 1 (active) |
| Cc1ccc(-c2nc(-c3ccncc3)no2)cc1Cl | 0 (active) |
| Cc1cc(Cl)ccc1NC(=O)CSc1nnc(-c2ccncc2)o1 | 4 (inactive) |
| CC(Oc1ccccc1)c1nc(-c2cccnc2)no1 (stereo not drawn) | 4 (inactive) |
| Clc1ccc(OCc2nc(-c3ccccc3)no2)cc1 | 4 (inactive) |
| Cc1cc(Cl)ccc1OCc1nc(-c2cccnc2)no1 | 4 (inactive) |
| COc1ccc(-c2noc(COc3ccc(Br)c(C)c3)n2)cc1 | 4 (inactive) |
| Cc1ccccc1-c1nnc(SCc2ccccc2Cl)o1 | 4 (inactive) |
| COc1nc(C)ccc1-c1noc(-c2ccc(Cl)cc2)n1 | 4 (inactive) |
| Cc1ccc(CSc2nnc(-c3cccc(Br)c3)o2)c(C)c1 | 4 (inactive) |
| CC(C)C(=O)Nc1ccccc1-c1nc(-c2ccncc2)no1 | 4 (inactive) |
| CC(Sc1nnc(-c2ccc(C(C)(C)C)cc2)o1)C(=O)Nc1nccs1 (stereo not drawn) | 4 (inactive) |
| COc1cccc(-c2noc(COc3cc(C)ccc3C)n2)c1 | 4 (inactive) |
| Cc1ccc(SCc2nc(-c3cccc(C)c3)no2)cc1 | 4 (inactive) |
